Source: PubChem BioAssay AID652154 (Broad Institute, 2013)
The campaign covered roughly 360,000 compounds. About 4,200 (1.2%) were called active.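 Rule for the calls: active = mean replicate inhibition at least 60% with every replicate also reaching 60%; inconclusive = only one of the two criteria is met; inactive = mean below 60% and not all replicates reaching 60%.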 The entries come from a sample that favours actives as a whole.

Assay: inhibitors of PAX8-driven TPO luciferase reporter, primary screen, RMG-I cells, single concentration (AID 652154);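 note: luciferase light reporting Pax8 driven TPO promoter activity; plate controls were median of neutral control wells for no effect and mitoxantrone controls for full effect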
Settings: SteadyGlo, 24 h, at 12.6 µM, stronger effect = higher value
For `C[C@H](CO)N1C[C@H](C)[C@H](CN(C)CC2CCCCC2)OCCCC[C@H](C)Oc2ccc(NS(=O)(=O)c3ccc(F)cc3)cc2C1=O`, the inhibition was 52.9% (inactive).
With `CCC(=O)Nc1ccc2c(c1)OC[C@H](C)N(CC1CCOCC1)C[C@@H](C)[C@@H](OC)CN(C)C2=O` the inhibition was 6.07% (inactive).
In the case of `COc1ccccc1N1CCN(/N=C\C(Br)=C\c2ccccc2)CC1`, the inhibition is reported as 3.71% (inactive).
With `Cc1ccc(S(=O)(=O)Nc2ccc3c(c2)C(=O)N([C@H](C)CO)C[C@@H](C)[C@@H](CN(C)C(=O)CCC(F)(F)F)OCCCC[C@@H](C)O3)cc1` the inhibition was -2.28% (inactive).
For `C[C@H]1CN([C@@H](C)CO)C(=O)c2cccc(NS(=O)(=O)c3cn(C)cn3)c2O[C@@H]1CN(C)C(=O)Nc1ccc(F)cc1`, the inhibition was -9.83% (inactive).
In the case of `COc1ccccc1C#Cc1ccc([C@@H]2[C@H](CO)N3CCCCN(C(=O)C4CCCC4)C[C@@H]23)cc1`, the inhibition is reported as -8.82% (inactive).
With `COc1ccc2nc3n(c(=O)c2c1)-c1ccc(Cl)cc1C(=O)NC3Cc1ccccc1` (stereo not drawn) the inhibition was 82.6% (active).
In the case of `C[C@@H](O)C#Cc1ccc2c(c1)O[C@@H](CN(C)C)[C@@H](C)CN([C@@H](C)CO)S2(=O)=O`, the inhibition is reported as -0.827% (inactive).
For `C[C@@H]1CN([C@@H](C)CO)C(=O)c2cc(NC(=O)CCCN(C)C)ccc2O[C@H]1CN(C)Cc1ccccc1`, the inhibition was -7.53% (inactive).
For `CC(=O)c1cccc(-c2cnc3c(NC=O)cc(-c4cccc(C(=O)N(C)C)c4)cn23)c1`, the inhibition was 12.7% (inactive).
With `C=CC[C@]12C[C@@]3(O[C@H](c4ccc(C(F)(F)F)cc4)N=C3C[C@H](c3ccc(OC)cc3)[C@H]1C)N(C1CCN(Cc3ccccc3)CC1)C2=O` the inhibition was -2.39% (inactive).
For `C[C@H](CO)N1C[C@H](C)[C@@H](CN(C)Cc2ccc(-c3ccccc3)cc2)Oc2ccc(NC(=O)CCC(F)(F)F)cc2CC1=O`, the inhibition was 70.4% (active).
With `C[C@H]1CN([C@@H](C)CO)C(=O)c2cccc(NS(=O)(=O)c3ccc(Cl)cc3)c2O[C@H]1CN(C)Cc1ccc2c(c1)OCO2` the inhibition was 4.78% (inactive).
In the case of `C[C@H](CO)N1C[C@H](C)[C@H](CN(C)C(=O)CCC(F)(F)F)OCCCC[C@H](C)Oc2ccc(NS(C)(=O)=O)cc2C1=O`, the inhibition is reported as -0.897% (inactive).
With `Oc1ccc2ccccc2c1N=Nc1nccs1` the inhibition was 90.5% (active).
For `Cn1c(CCN2CCCC2)nc2cc(NS(=O)(=O)c3ccccc3)ccc21`, the inhibition was 119% (active).
With `C[C@@H]1CN([C@@H](C)CO)C(=O)c2c(c3ccccc3n2C)-c2ccccc2CO[C@@H]1CN(C)S(=O)(=O)c1cccs1` the inhibition was 12.1% (inactive).
In the case of `O=C(NCc1nnnn1-c1ccc(Cl)cc1)c1ccc2c(c1)OCO2`, the inhibition is reported as 2.39% (inactive).
In the case of `CO[C@H]1CN(C)C(=O)c2ccc(NS(=O)(=O)c3cn(C)cn3)cc2OC[C@@H](C)N(CC2CC2)C[C@H]1C`, the inhibition is reported as -11.1% (inactive).
In the case of `COc1ccc2[nH]c(C(=O)Nc3ccccc3Cl)cc2c1`, the inhibition is reported as -22.1% (inactive).
In the case of `C[C@H](CO)N1C[C@H](C)[C@@H](CN(C)Cc2ccc(Cl)c(Cl)c2)Oc2ccc(NC(=O)Nc3ccc(C(F)(F)F)cc3)cc2CC1=O`, the inhibition is reported as 99.1% (active).
For `CN(C)C(=O)c1cccc(-c2cnc3c(NC=O)cc(-c4ccc(F)cc4)cn23)c1`, the inhibition was 33.9% (inactive).
For `CCC(=O)c1ccc(OC(=O)/C=C/c2cc(OC)c(OC)c(OC)c2)cc1`, the inhibition was -5.71% (inactive).
For `COc1ccc(CN(C)C[C@H]2OCCCC[C@@H](C)Oc3ccc(NC(=O)Nc4cccc5ccccc45)cc3C(=O)N([C@H](C)CO)C[C@@H]2C)cc1`, the inhibition was 14.2% (inactive).
For `C[C@@H]1CCCCO[C@H](CN(C)C(=O)NC2CCCCC2)[C@H](C)CN([C@H](C)CO)C(=O)c2cc(NS(=O)(=O)c3ccc(Cl)cc3)ccc2O1`, the inhibition was 53.7% (inactive).
With `COc1ccc(S(=O)(=O)Nc2ccc3c(c2)C(=O)N([C@@H](C)CO)C[C@H](C)[C@H](CN(C)S(=O)(=O)c2ccc(F)cc2)OCCCC[C@@H](C)O3)cc1` the inhibition was 34% (inactive).
With `Cn1c(=O)[nH]c(=O)c2c1nc(N1CCN(C(c3ccccc3)c3ccccc3)CC1)n2CCO` the inhibition was 84.2% (active).
With `O=C(OCC(=O)N1CCN(C(=O)c2ccco2)CC1)c1c(Cl)cccc1Cl` the inhibition was -6.1% (inactive).
In the case of `COc1ccc(S(=O)(=O)N2CCCCN3[C@H](CO)[C@H](c4ccc(C5=CCCCC5)cc4)[C@@H]3C2)cc1`, the inhibition is reported as 69.6% (active).
For `Cc1noc(C)c1S(=O)(=O)Nc1ccc2c(c1)C(=O)N([C@H](C)CO)C[C@@H](C)[C@H](CN(C)C(=O)NC(C)C)OCCCC[C@@H](C)O2`, the inhibition was 16.4% (inactive).
In the case of `CN(C)C(=O)c1cccc(-c2ccc([C@H]3[C@H](CO)N4C(=O)CN(C(=O)C5CCCCC5)C[C@@H]34)cc2)c1`, the inhibition is reported as -1.57% (inactive).
For `C[C@H]1CN([C@@H](C)CO)C(=O)Cc2cc(NC(=O)Nc3cccc4ccccc34)ccc2O[C@@H]1CN(C)C`, the inhibition was -5.56% (inactive).
In the case of `C[C@@H]1CN([C@@H](C)CO)C(=O)Cc2cc(NC(=O)CCN3CCOCC3)ccc2O[C@@H]1CN(C)CC1CC1`, the inhibition is reported as -46.4% (inactive).
For `C[C@@H]1CN([C@@H](C)CO)S(=O)(=O)c2ccc(C#CCN(C)C)cc2O[C@@H]1CN(C)S(=O)(=O)c1cccc(F)c1`, the inhibition was -15.8% (inactive).
In the case of `CC(C)NC(=O)N[C@H]1CC[C@@H](CC(=O)NCc2ccc(Oc3ccccc3)cc2)O[C@@H]1CO`, the inhibition is reported as -20.9% (inactive).
